In the library only some 4% were active in any assay of this set; here they are far more common.
NALP1 yeast inh – NALP1 inhibition | S. cerevisiae NALP1/ASC/caspase-1 growth, X-gal OD620, 72 h | inhibition, % at 10 µM | actives 0.61% (n = 280,000) | AID 2071; in the data active means inhibition mostly above about 24%, no sharp cut-off; inactive means mostly below about 32%
tim23-1 inh – growth inhibitors of tim23-1 mutant yeast | S. cerevisiae tim23-1 growth, BacTiter-Glo luminescence, 24 h | inhibition, % at 20 µM | actives 1.3% (n = 330,000) | AID 463212;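 active means growth inhibition of the mutant yeast at or above 50%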;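 further: temperature-sensitive mutant grown at 25 °C; plate controls were DMSO-treated mutant yeast for no effect and medium wells lacking yeast for full effect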
tim10-1 inh – tim10-1 yeast growth inhibition | S. cerevisiae tim10-1 ts strain growth, BacTiter-Glo, 24 h | inhibition, % at 20 µM | actives 2.2% (n = 330,000) | AID 463190;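 active means inhibition of at least 40%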;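 further: mutant grown at 25 °C; 0% = DMSO wells with yeast and 100% = wells holding no yeast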
NLRP3 yeast inh – NALP3 inhibition in yeast | actives 0.39% (n = 330,000) | inhibition, % at 10 µM | Yeast reconstituted NLRP3/ASC/caspase-1, beta-gal luminescence, 24 h | AID 2825;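 active means inhibition of 50% or more; inactive means inhibition below 50%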;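 further: plate controls were induced DMSO wells for no effect and uninduced yeast grown without galactose for full effect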
TIM10 inh – TIM10 yeast growth inhibition | S. cerevisiae TIM10 strain growth, BacTiter-Glo luminescence, 24 h | inhibition, % at 10 µM | actives 1.4% (n = 330,000);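 active means inhibition of 40% or more at the single tested concentration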;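 further: wild-type TIM10 isogenic control strain grown at permissive 25 °C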
tim10-1 confirm – tim10-1 yeast growth inhibition, confirmed; actives 56% (n = 7,400); inhibition, % at 20 µM; shares compounds with tim10-1 inh; S. cerevisiae tim10-1 ts strain growth, BacTiter-Glo, 24 h;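 active means inhibition of yeast growth at or above a set limit in either of two repeat tests at 20 µM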;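 further: tim10-1 mutant grown at permissive 25 °C to find synthetic lethal compounds; 0% = DMSO yeast wells and 100% = medium wells without yeast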
* = called active by the depositor; · = no result given.

SMILES	NALP1 yeast inh	tim23-1 inh	tim10-1 inh	NLRP3 yeast inh	TIM10 inh	tim10-1 confirm
Cc1ccc(C(=O)Nc2ccc3c(c2)OCO3)cc1Cl	14	8	-2	19	15	·
Cc1ccccc1NC(=O)CC1SC(=O)N(c2ccccc2)C1=O (centres undefined)	-10	37	45*	8	7	38*
COc1ccccc1NC1CCCCC1NS(=O)(=O)c1ccc(C)cc1 (centres undefined)	7	38	48*	-5	7	-9
CCNC(=S)N1CCN(c2ccccc2OCC)CC1	21	10	12	9	2	·
CCCN1CCC(NC(=S)Nc2cccc(Cl)c2Cl)CC1	-1	-7	-5	19	-16	·
Cc1occc1-c1nnc(SCC(=O)Nc2ccccc2N2CCCCC2)n1C	14	30	47*	5	18	25
Cc1cc(S(=O)(=O)N2CCC3(CC2)OCCN3S(=O)(=O)c2cccs2)ccc1F	·	18	1	15	12	·
Cc1cccc(Cn2ccc(NC(=O)c3cccnc3)n2)c1	-5	3	-2	6	19	·
CN(C)/C=C/C(=O)c1ccc2noc(-c3ccc(F)cc3)c2c1	30	31	42*	8	9	13
CNCCCOc1ccc(Cl)cc1C(C)(C)C	-3	21	41*	19	22	16
COc1ccc(OC)c(-c2cc(C(=O)Nc3c(C)nn(Cc4ccccc4)c3C)no2)c1	-7	16	41*	9	25	10
CN(CC(=O)Nc1c(Cl)cccc1Cl)C(=O)Cc1cccs1	·	-8	3	4	2	·
COc1ccccc1N1CCN(C(=O)c2ccc3[nH]c(C)c(C)c3c2)CC1	-4	46	42*	9	26	25
COC1=CC(=O)C(O)=C(CCCCCCC/C=C/CCCCCCCC2=C(O)C(=O)C=C(OC)C2=O)C1=O	·	43	43*	20	-2	38*
Cc1ccc(C2=NN(C(=O)C3CCCO3)C(c3ccco3)C2)cc1 (centres undefined)	-12	28	41*	10	9	19
C=C1CCN([C@H](C(=O)OCc2cccc(C)c2)C(C)C)S(=O)(=O)c2ccccc21	-5	19	44*	-3	8	8
O=S(=O)(CCN1CCN(C(c2ccccc2)c2ccccc2)CC1)C(F)(F)F	-3	26	41*	16	31	33*
CC(=O)N1CCOc2ccc(S(=O)(=O)N3CCN(c4cc(C)ccc4C)CC3)cc21	10	34	43*	9	15	34*
OC(c1cccc(OCc2ccccc2)c1)c1nnc(-c2ccccc2)o1 (centres undefined)	20	17	44*	-5	16	28
CC1=CC(=C(C#N)C#N)C=C(C)N1Cc1ccccc1	5	17	12	3	2	·
Cc1ccc(S(=O)(=O)CNC(=O)c2ccccc2)cc1	-3	4	9	7	3	·
c1ccc(-c2noc(CN3CCN(C(c4ccccc4)c4ccccc4)CC3)n2)cc1	8	19	45*	7	29	12
COc1cc(NC(=O)CSc2nc3[nH]c(=O)cc(O)c3s2)cc(OC)c1OC	·	-8	-5	-13	-2	·
O=C(/C=C/c1c(Cl)cccc1Cl)N1CCOCC1	9	-1	-6	12	-7	·
Cc1cc(C)nc(SCc2csc(-c3ccccc3)n2)n1	22	28	40	-9	15	·
SMILES	NALP1 yeast inh	tim23-1 inh	tim10-1 inh	NLRP3 yeast inh	TIM10 inh	tim10-1 confirm
CCOc1cc(/C=C2\SC(=NC)N(C)C2=O)cc(Cl)c1OC(C)=O	23	20	22	7	-16	·
COc1ccc([C@H]2[C@H]3C=CC[C@@H](C)[C@@H]3C(=O)N2Cc2ccccc2)cc1Cl	14	38	42*	12	31	30
Clc1ccccc1C1Nc2cccc3cccc(c23)N1	20	35	43*	22	23	34*
COc1ccc(-c2cc(C(=O)N3CCCCCC3)c3cc(C)ccc3n2)cc1	-8	44	40*	27	9	22
N#CCCn1cc(CNC2CCC(O)CC2)c2ccccc21 (centres undefined)	30	12	2	-4	-7	·
Cc1ccc(NC2=C(NCCO)C(=O)c3ccccc3C2=O)cc1	24	27	43*	8	19	12
CC(Sc1n[nH]c(N)n1)C(=O)NC1CCCCC1C (centres undefined)	-2	-1	-1	11	5	·
O=C(COC(=O)c1ccc(-c2ccc([N+](=O)[O-])cc2)o1)NC(=O)NC1CCCCC1	46	35	42*	4	1	19
COc1ccc(CNc2cccc3[nH]c(C(F)(F)F)nc23)cc1	9	40	43*	21	29	25
COc1cccc(N(C(=O)c2sc(C)nc2C)C(C(=O)NCC2CCCO2)c2ccccc2)c1 (centres undefined)	9	5	-14	9	17	·
CN(C)S(=O)(=O)Oc1ccsc1C(=O)Nc1ccc(Cl)c(Cl)c1	9	26	44*	26	28	36*
CCCn1cc(CN2CCC(n3nccc3NC(=O)C(OC)c3ccccc3)CC2)c(C)n1 (centres undefined)	30	4	-11	18	-5	·
COc1ccc(/C=C/C(=O)NC(=S)NNC(=O)[C@H]2C[C@@H]2c2ccccc2)cc1OC	-9	1	48*	3	4	11
COc1cccc(NC(=O)CN(C)C(=O)CN2C(=O)c3ccc([N+](=O)[O-])cc3C2=O)c1	·	15	10	-4	7	·
CN(Cc1ccccc1)S(=O)(=O)c1ccc2c(c1)OCCO2	1	41	42*	28	36	24
O=C1C=C(c2ccc(F)cc2OCc2ccccc2)C[C@@H](c2ccc(Cl)cc2)C1	·	17	3	20	-7	·
CCc1ccc(/C=C2\Oc3cc(OC(=O)N4CCOCC4)ccc3C2=O)cc1	37	27	50*	15	29	18
O=C(O)c1cc(NC(=O)c2ccc(Cl)c([N+](=O)[O-])c2)cc(C(=O)O)c1	15	0	-9	-8	7	·
Cc1ccc(C(=O)N2CCC(C)CC2)cc1NC1=NC2CS(=O)(=O)CC2S1 (centres undefined)	3	-15	-23	6	-3	·
COc1ccccc1N1CCN(C(=O)c2ccc(CSc3ccccc3)cc2)CC1	37	40	40*	8	28	40*
CC1(C)Cc2c(sc(NC(=O)C(=O)N3CCCC3)c2C#N)CO1	8	27	41*	2	15	9
O=C(COc1ccccc1/C=C1\SC(=O)NC1=O)Nc1ccccc1	0	25	18	18	13	·

Screening results from PubChem BioAssay.
